Measurements taken from the antibiotic and cytotoxicity screens of Wong et al. (2023).
The campaign covered roughly 39,000 compounds. About 500 (1.3%) were called active. The full list was thinned out, with actives kept by preference.

What follows are molecules tested on S. aureus RN4220 (assay: growth inhibition call (relative growth <= 0.2)). Conditions: 50 µM.

Row | Compound | growth inhibition call
1 | O=C(C[C@H]1CC[C@H]2[C@@H](COC[C@@H](O)CN2C(=O)Nc2cccc(Cl)c2)O1)NCc1ccccc1F | inactive
2 | C[C@@H]1CCCCO[C@H](CN(C)C(=O)Nc2ccc(C(F)(F)F)cc2)[C@H](C)CN([C@@H](C)CO)C(=O)c2cc(NC(=O)Nc3ccc(C(F)(F)F)cc3)ccc2O1 | inactive
3 | CCCCCCCCCCCCC[N+](C)(C)Cc1ccccc1 | active
4 | COc1ccc(CN(C)C[C@@H]2OCCCC[C@@H](C)Oc3ccc(NC(=O)Nc4ccc(C(F)(F)F)cc4)cc3C(=O)N([C@@H](C)CO)C[C@@H]2C)cc1 | inactive
5 | CCOC(=O)Nc1ccc(C)s1 | inactive
6 | O=C(C[C@H]1CC[C@@H]2[C@H](COC[C@H](O)CN2C(=O)Nc2cc(Cl)cc(Cl)c2)O1)N1CCOCC1 | inactive
7 | CO[C@@]12[C@H](COC(N)=O)C3=C(C(=O)C(C)=C(N)C3=O)N1C[C@@H]1N[C@@H]12 | inactive
8 | C[C@@H]1CN([C@@H](C)CO)C(=O)c2cc(NC(=O)C3CCCCC3)ccc2O[C@@H](C)CCCCO[C@H]1CN(C)S(=O)(=O)c1ccc(Cl)cc1 | inactive
9 | O=C(CCCCCCC(=O)Nc1ccccc1)NO | inactive
10 | C[C@@H]1CN([C@H](C)CO)C(=O)Cc2cc(NC(=O)Nc3ccc(C(F)(F)F)cc3)ccc2O[C@@H]1CN(C)Cc1ccc(-c2ccccc2)cc1 | inactive
11 | O=C1CN(N=Cc2ccc([N+](=O)[O-])o2)C(=O)N1 | active
12 | CCCc1c(SCCCOc2ccc(C(C)=O)c(OCCCC(=O)O)c2CCC)ccc(C(C)=O)c1O | active
13 | CO[C@@]1(NC(=O)[C@@H](C(=O)O)c2ccc(O)cc2)C(=O)N2C(C(=O)O)=C(CSc3nnnn3C)CO[C@@H]21 | inactive
14 | CCCCCC(=O)Cc1cc(O)cc(O)c1C(=O)Oc1cc(CC(=O)CCCCC)c(C(=O)O)c(OC)c1 | active
15 | O=C([C@H]1CCCO1)N1CCNCC1 | inactive
16 | COc1ccc(S(=O)(=O)Nc2ccc3c(c2)[C@H]2C[C@@H](CC(=O)NCC4CC4)O[C@H](CO)[C@H]2O3)cc1 | inactive
17 | C[C@H]1CN([C@@H](C)CO)C(=O)c2cccc(NC(=O)Nc3ccc(C(F)(F)F)cc3)c2O[C@H]1CN(C)C(=O)Nc1ccc2c(c1)OCO2 | active
18 | C[C@@H]1CN([C@H](C)CO)C(=O)c2cc(NC(=O)C3CCCCC3)ccc2O[C@@H](C)CCCCO[C@@H]1CN(C)Cc1ccc2c(c1)OCO2 | inactive
19 | O=C(NC(CO)C(O)c1ccc([N+](=O)[O-])cc1)C(Cl)Cl (stereo not drawn) | active
20 | CC(=O)Oc1cccc(O)c1 | inactive
21 | C[C@H](CO)N1C[C@H](C)[C@H](CN(C)S(=O)(=O)c2cn(C)cn2)Oc2c(NS(=O)(=O)c3ccc(F)cc3)cccc2C1=O | inactive
22 | C[C@@H]1CN([C@H](C)CO)C(=O)c2cccc(NC(=O)Nc3ccc(F)cc3)c2O[C@H]1CN(C)Cc1ccc(Oc2ccccc2)cc1 | inactive
23 | O=C(CCCCCNC(=O)OCc1ccc(CO[C@H]2C[C@@H](C3CCCCC3)C=C(C(=O)N3CCN(Cc4ccc5c(c4)OCO5)CC3)O2)cc1)NO | inactive
24 | CC(=O)N(C)C[C@H]1Oc2ncc(C#C[C@@H](C)O)cc2C(=O)N([C@@H](C)CO)C[C@@H]1C | inactive
25 | C[C@H](CO)N1C[C@H](C)[C@@H](CN(C)Cc2ccc(-c3ccccc3)cc2)Oc2c(NC(=O)c3ccncc3)cccc2C1=O | inactive

Row | Compound | growth inhibition call
26 | CCC(=O)N[C@H]1C=C[C@@H](CC(=O)OC)O[C@H]1CO | inactive
27 | C[C@@H]1CN([C@H](C)CO)C(=O)CCCn2cc(nn2)CO[C@H]1CN(C)S(C)(=O)=O | inactive
28 | Cc1cc(Cl)ccc1OCCN1CCN(C(=O)[C@H]2CC[C@@H](N)C2)CC1 | inactive
29 | C[C@H](CO)N1C[C@H](C)[C@H](CN(C)CC2CCCCC2)Oc2ccc(NC(=O)Nc3ccc(C(F)(F)F)cc3)cc2C1=O | active
30 | COc1ccc(NC(=O)Nc2ccc3c(c2)C(=O)N([C@H](C)CO)C[C@H](C)[C@@H](CN(C)C(=O)Nc2ccccc2)OCCCC[C@@H](C)O3)cc1 | inactive
31 | C[C@@]1(F)[C@H](O)[C@@H](CO)O[C@H]1n1ccc(N)nc1=O | inactive
32 | CCN(CC)c1ccc(N2CC=C[C@@]34O[C@@H]5C=CCCOC(=O)[C@@H]5[C@H]3C(=O)N([C@@H](C)CO)[C@@H]4C2=O)cc1 | inactive
33 | C[C@@H]1CCCCO[C@@H](CN(C)C(=O)Nc2ccc3c(c2)OCO3)[C@@H](C)CN([C@@H](C)CO)C(=O)c2cc(NC(=O)Nc3ccc(F)cc3)ccc2O1 | inactive
34 | CCN(CC)C(C)CN1c2ccccc2Sc2ccccc21.Cl (stereo not drawn) | inactive
35 | Cc1[nH]c2ccccc2c1C(=O)CSc1ccc(Cl)cc1 | inactive
36 | C[C@@H]1CN([C@H](C)CO)C(=O)c2cc(NC(=O)C3CCCCC3)ccc2O[C@@H](C)CCCCO[C@H]1CN(C)C(=O)Nc1ccc(F)cc1 | inactive
37 | Cc1cccnc1[C@@H](NC(=O)C1CCN(CCOc2ccc(Cl)cc2Cl)CC1)c1ccc(F)cc1 | active
38 | COc1ccc(S(=O)(=O)Nc2ccc3c(c2)C(=O)N([C@@H](C)CO)C[C@H](C)[C@@H](CN(C)S(C)(=O)=O)OCCCC[C@@H](C)O3)cc1 | inactive
39 | O=C(C[C@H]1CC[C@H]2[C@@H](COC[C@H](O)CN2C(=O)Nc2ccc(Cl)cc2)O1)NC1Cc2ccccc2C1 | active
40 | C[C@@H]1CN([C@H](C)CO)C(=O)c2cccc(NC(=O)Nc3ccc(C(F)(F)F)cc3)c2O[C@@H]1CN(C)C(=O)Nc1ccc2c(c1)OCO2 | inactive
41 | Cc1noc(C)c1NC(=O)Nc1ccc2c(c1)CC(=O)N([C@H](C)CO)C[C@H](C)[C@H](CN(C)S(=O)(=O)c1cccs1)O2 | inactive
42 | Cn1c(=O)c(F)c(Nc2ccc(I)cc2F)c2c(=O)n(C[C@@H](O)CO)cnc21 | inactive
43 | CC(C)[Si](C#CCCc1ccccc1)(O[C@H](c1ccccc1)c1cn(Cc2ccccc2)nn1)C(C)C | inactive
44 | C[C@@H]1CN([C@@H](C)CO)C(=O)c2cccc(NC(=O)C3CC3)c2O[C@H]1CN(C)Cc1ccc(C(=O)O)cc1 | inactive
45 | Cc1ccc(S(=O)(=O)N(C)C[C@H]2Oc3ccc(NS(=O)(=O)c4c(C)noc4C)cc3CC(=O)N([C@H](C)CO)C[C@H]2C)cc1 | inactive
46 | Nc1ncnc2c1ncn2[C@H]1O[C@@H](CO)[C@H](O)[C@@H]1O | inactive
47 | C[C@@H]1CCCCO[C@@H](CN(C)C(=O)NC2CCCCC2)[C@H](C)CN([C@H](C)CO)C(=O)c2cc(NS(=O)(=O)c3cccs3)ccc2O1 | inactive
48 | C[C@H](CO)N1C[C@H](C)[C@H](CN(C)C)OCCCC[C@H](C)Oc2ccc(NS(=O)(=O)c3cn(C)cn3)cc2C1=O | inactive
49 | COc1ccc2c3c([nH]c2c1)[C@H](CO)N(C[C@]13CCN(CC1)Cc1ccc(cc1)F)C(=O)Nc1ccc(cc1)F | inactive
50 | OCCC[C@@H](O)c1ccc(OCCO)cc1 | inactive

Row | Compound | growth inhibition call
51 | Cc1noc(C)c1S(=O)(=O)Nc1ccc2c(c1)C(=O)N([C@@H](C)CO)C[C@@H](C)[C@@H](CN(C)C(=O)NC(C)C)O2 | inactive
52 | C[C@H](CO)N1C[C@H](C)[C@@H](CN(C)S(=O)(=O)c2ccccc2)OCCCC[C@H](C)Oc2ccc(NC(=O)c3ccccc3)cc2C1=O | inactive
53 | NCC[C@H]1CC[C@@H](NC(=O)Nc2ccc(F)cc2)[C@@H](CO)O1 | inactive
54 | Cc1coc2c1C(=O)C(=O)c1c-2ccc2c1CCCC2(C)C | inactive
55 | O=C(C[C@H]1CC[C@H]2[C@@H](COC[C@H](O)CN2C(=O)Nc2ccc(C(F)(F)F)cc2)O1)NCCc1ccncc1 | active
56 | Cc1noc(C)c1NC(=O)Nc1cccc2c1O[C@H](CN(C)S(=O)(=O)c1cn(C)cn1)[C@H](C)CN([C@@H](C)CO)C2=O | inactive
57 | COc1ccc2c3c([nH]c2c1)[C@@H](CO)N(C[C@]13CCN(CC1)Cc1ccc(cc1)F)C(=O)Nc1ccc(cc1)F | active
58 | C1CCC(C(CC2CCCCN2)C2CCCCC2)CC1.O=C(O)C=CC(=O)O (stereo not drawn) | active
59 | COc1ccc(NC(=O)Nc2ccc3c(c2)CC(=O)N([C@@H](C)CO)C[C@H](C)[C@H](CN(C)S(=O)(=O)c2c(C)noc2C)O3)cc1 | inactive
60 | Cc1ccc(CNS(=O)(=O)N(C)C)cc1 | inactive
61 | C[C@@H]1CN([C@@H](C)CO)C(=O)c2cc(NC(=O)Nc3ccc(C(F)(F)F)cc3)ccc2O[C@H]1CN(C)Cc1ccc(-c2ccccc2)cc1 | inactive
62 | C[C@@H]1CN([C@@H](C)CO)C(=O)Cc2cc(NC(=O)Cc3cn(C)c4ccccc34)ccc2O[C@H]1CN(C)Cc1ccc(Oc2ccccc2)cc1 | inactive
63 | CCCNC(=O)c1cc2c(c(-c3cccc(-c4ccc(F)cc4)c3)n1)[C@H](CCO)N([S@@](=O)C(C)(C)C)C2 | inactive
64 | CN(C)CC#Cc1ccc([C@H]2[C@@H](CO)N3C(=O)CN(C(=O)c4cccnc4)C[C@H]23)cc1 | inactive
65 | O=C(N[C@@H](c1cccnc1)c1ccc2c(c1)OCO2)C1CCN(CCOc2ccc(Cl)cc2Cl)CC1 | active
66 | CN1CCN(CC#N)C(=O)C12CCN([C@H]1CCOC1)CC2 | inactive
67 | Nc1nnc(-c2ccno2)o1 | inactive
68 | O=C(NOC[C@H](O)CO)c1cc(Br)c(F)c(F)c1Nc1ccc(I)cc1F | inactive
69 | CO[C@H]1CN(C)C(=O)c2cc(NC(=O)Nc3ccccc3)ccc2OC[C@H](C)N(C(=O)CN(C)C)C[C@@H]1C | inactive
70 | CC(C)NC(=O)N(C)C[C@@H]1Oc2ccc(NC(=O)CCCN(C)C)cc2CC(=O)N([C@@H](C)CO)C[C@H]1C | inactive
71 | CN(C)c1ncnc2c1ncn2[C@H]1O[C@@H](CO)[C@@H](N)[C@@H]1O | inactive
72 | C[C@@H]1CCCCO[C@H](CN(C)C(=O)CCC(F)(F)F)[C@H](C)CN([C@H](C)CO)C(=O)c2cc(NS(=O)(=O)c3cccs3)ccc2O1 | inactive
73 | Cc1cccnc1[C@@H](NC(=O)C1CCN(Cc2ccc(Oc3ccccc3)cc2)CC1)c1ccc(F)cc1 | inactive
